Results taken from PubChem BioAssay (EPA / NIEHS).
Inconclusive results are not listed. The source made the active and inactive calls. How the source made its calls, unless noted: active means hit-call score of the fitted dose curve at least 0.9, where 1 is the maximum; inactive means score below 0.9.

Tests used:
[1] = read-out: NAD(P)H dehydrogenase [quinone] 1 (NQO1), NQO1 (gene 1728); assay: LTEA_HepaRG_NQO1: Life Technologies and Expression Analysis (LTEA) Assay for NAD(P)H dehydrogenase [quinone] 1 (NQO1) using HepaRG (AID 2283526); details: mRNA level, 48 h; actives raise or lower the signal
How it was run: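 Human HepaRG hepatic cells received chemicals for 48 h in serum-free induction medium with 0.5% DMSO, up to 100 uM. Expression was assessed by TaqMan qRT-PCR against housekeeping controls and fitted bidirectionally against DMSO.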

[2] = read-out: Nuclear factor erythroid 2-related factor 2 (Homo sapiens) (UniProt Q16236); assay: LTEA_HepaRG_NFE2L2: Life Technologies and Expression Analysis (LTEA) Assay for Nuclear factor erythroid 2-related factor 2 (NFE2L2) Transcription Factor using HepaRG (AID 2283527); details: mRNA level, 48 h; actives raise or lower the signal
How it was run: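 Transcript level of NFE2L2 is the read-out, measured by microfluidic TaqMan qRT-PCR and normalized to three housekeeping genes. Human HepaRG cultures received test chemical for 48 h at up to 100 uM in half-log steps. Gain or loss of signal is fitted relative to 0.5% DMSO.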

[3] = read-out: succinate dehydrogenase complex iron sulfur subunit B (SDHB), SDHB (gene 6390); assay: LTEA_HepaRG_SDHB: Life Technologies and Expression Analysis (LTEA) Assay for succinate dehydrogenase complex iron sulfur subunit B (SDHB) using HepaRG (AID 2283528); details: mRNA level, 48 h; actives raise or lower the signal
How it was run: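 Readout is SDHB transcript level by qRT-PCR, normalised to three housekeeping genes and fitted bidirectionally against 0.5% DMSO vehicle. Human HepaRG cells were treated for 48 h at up to 100 uM.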

[4] = read-out: Signal transducer and activator of transcription 3 (Homo sapiens) (UniProt P40763); assay: LTEA_HepaRG_STAT3: Life Technologies and Expression Analysis (LTEA) Assay for Signal transducer and activator of transcription (STAT3) using HepaRG (AID 2283529); details: mRNA level, 48 h; actives raise or lower the signal
How it was run: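 Read-out is STAT3 mRNA level by qRT-PCR, normalized to three housekeeping genes, in human HepaRG liver cells treated for 48 h. Concentrations ran from 100 uM downward in half-log steps; curves were fitted for gain or loss relative to 0.5% DMSO.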

[5] = read-out: solute carrier (SLCO1B1), SLCO1B1 (gene 10599); assay: LTEA_HepaRG_SLCO1B1: Life Technologies and Expression Analysis (LTEA) Assay for solute carrier (SLCO1B1) using HepaRG (AID 2283530); details: mRNA level, 48 h; actives raise or lower the signal
How it was run: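 SLCO1B1 transcript levels were quantified by TaqMan qRT-PCR using three housekeeping genes for normalization. This followed 48 h chemical exposure (100 uM top, half-log, 8 points, 0.5% DMSO) of HepaRG liver cells, with gain or loss fitted relative to DMSO.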

[6] = read-out: sulfotransferase 2A1 (SULT2A1), SULT2A1 (gene 6822); assay: LTEA_HepaRG_SULT2A1: Life Technologies and Expression Analysis (LTEA) Assay for sulfotransferase 2A1 (SULT2A1) using HepaRG (AID 2283531); details: mRNA level, 48 h; actives raise or lower the signal
How it was run: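 Expression change of SULT2A1, by qRT-PCR with three housekeeping-gene normalization, was scored bidirectionally versus DMSO. Cells: differentiated HepaRG, dosed in duplicate for 48 h across 8 points, highest 100 µM, half-log dilution, 0.5% DMSO.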

[7] = read-out: Transforming Growth Factor (TGFA), TGFA (gene 7039); assay: LTEA_HepaRG_TGFA: Life Technologies and Expression Analysis (LTEA) Assay for Transforming Growth Factor (TGFA) using HepaRG (AID 2283532); details: mRNA level, 48 h; actives raise or lower the signal
How it was run: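 HepaRG (human liver line), 48 h exposure, 8 conc. half-log down from 100 uM, 0.5% DMSO vehicle, duplicates; serum-free induction medium. TGFA mRNA by TaqMan qRT-PCR, ACTB/GAPDH/POLR2A normalization; gain/loss fit vs DMSO.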

[8] = read-out: Transforming Growth Factor (TGFB1), TGFB1 (gene 7040); assay: LTEA_HepaRG_TGFB1: Life Technologies and Expression Analysis (LTEA) Assay for Transforming Growth Factor (TGFB1) Transporter using HepaRG (AID 2283533); details: mRNA level, 48 h; actives raise or lower the signal
How it was run: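 TGFB1 transcript measured by qRT-PCR with normalisation to three housekeeping genes (ACTB, GAPDH, POLR2A); human HepaRG line treated in duplicate for 48 hr with an 8-point series topping at 100 uM, 0.5% DMSO vehicle, bidirectionally fitted.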

TIMP1, TIMP1 (gene 7076) = assay: LTEA_HepaRG_TIMP1: Life Technologies and Expression Analysis (LTEA) Assay for TIMP1 using HepaRG (AID 2283534); details: mRNA level, 48 h; actives raise or lower the signal
How it was run: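 Bidirectional change in TIMP1 transcript versus 0.5% DMSO, measured by TaqMan qRT-PCR with three housekeeping genes for normalization. HepaRG human liver cells dosed 48 h in duplicate, top concentration 100 uM with half-log dilutions.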

[9] = read-out: Tumor necrosis factor receptor 1 (TNFRSF1A), TNFRSF1A (gene 7132); assay: LTEA_HepaRG_TNFRSF1A: Life Technologies and Expression Analysis (LTEA) Assay for Tumor necrosis factor receptor 1 (TNFRSF1A) using HepaRG (AID 2283535); details: mRNA level, 48 h; actives raise or lower the signal
How it was run: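 mRNA measured by qRT-PCR (TaqMan, Fluidigm arrays) against ACTB/GAPDH/POLR2A housekeepers after 48 h chemical exposure of HepaRG cells. Top concentration 100 uM, half-log 8-point series, duplicates; vehicle 0.5% DMSO, both fit directions.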

[10] = read-out: Thyroid Hormone Responsive (THRSP), THRSP (gene 7069); assay: LTEA_HepaRG_THRSP: Life Technologies and Expression Analysis (LTEA) Assay for Thyroid Hormone Responsive (THRSP) using HepaRG (AID 2283536); details: mRNA level, 48 h; actives raise or lower the signal
How it was run: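 mRNA induction or loss relative to 0.5% DMSO vehicle was fitted bidirectionally across an eight-point curve whose highest exposure was 100 uM. Human HepaRG liver cells received chemicals in duplicate over 48 h before RNA extraction.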

[11] = read-out: Cellular tumor antigen p53 (Homo sapiens) (UniProt P04637); assay: LTEA_HepaRG_TP53: Life Technologies and Expression Analysis (LTEA) Assay for Tumor Protein P53 (TP53) using HepaRG (AID 2283537); details: mRNA level, 48 h; actives raise or lower the signal
How it was run: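 Read-out is TP53 transcript level by microfluidic qRT-PCR, normalised to three housekeeping genes and fitted bidirectionally against DMSO. Human HepaRG cells received compounds for 48 h, highest concentration 100 uM.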

[12] = read-out: UDP glucuronosyltransferase (UGT1A1), UGT1A1 (gene 54658); assay: LTEA_HepaRG_UGT1A1: Life Technologies and Expression Analysis (LTEA) Assay for UDP glucuronosyltransferase (UGT1A1) using HepaRG (AID 2283538); details: mRNA level, 48 h; actives raise or lower the signal
How it was run: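 Human liver HepaRG cultures receive test chemical for 48 h, up to 100 uM in 0.5% DMSO, with phenobarbital induction controls. UGT1A1 mRNA is measured by qRT-PCR and normalized to ACTB, GAPDH and POLR2A.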

[13] = read-out: UDP glucuronosyltransferase (UGT1A6), UGT1A6 (gene 54578); assay: LTEA_HepaRG_UGT1A6: Life Technologies and Expression Analysis (LTEA) Assay for UDP glucuronosyltransferase (UGT1A6) using HepaRG (AID 2283539); details: mRNA level, 48 h; actives raise or lower the signal
How it was run: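 Expression was quantified by TaqMan qRT-PCR on Fluidigm arrays with ACTB/GAPDH/POLR2A normalization and bidirectional fitting against 0.5% DMSO. HepaRG cells (~100,000/well) were treated in duplicate for 48 h at eight half-log concentrations up to 100 uM in serum-free induction medium.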

[14] = read-out: X-box binding protein 1 (XBP1), XBP1 (gene 7494); assay: LTEA_HepaRG_XBP1: Life Technologies and Expression Analysis (LTEA) Assay for X-box binding protein 1 (XBP1) using HepaRG (AID 2283540); details: mRNA level, 48 h; actives raise or lower the signal
How it was run: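 XBP1 transcript by qRT-PCR (housekeeping-normalized: ACTB, GAPDH, POLR2A) after 48 h chemical treatment of HepaRG cells, 8-point half-log series topping at 100 uM, vehicle 0.5% DMSO. Gain and loss of signal fitted relative to DMSO.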

[15] = LTEA_HepaRG_LDH_cytotoxicity: Cytotoxicity Assessment in the Life Technologies and Expression Analysis (LTEA) Assay (AID 2283563; active means hit-call score of the fitted dose curve at least 0.9, where 1 is the maximum;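 on AC50: LDH activity released into spent culture medium as a marker of cell death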)
How it was run: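 LDH release into culture medium read after 48 h chemical treatment of HepaRG cells. Duplicate wells, eight-point half-log series topping at 100 uM, 0.5% DMSO vehicle and baseline.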

[16] = molecular target: Cellular tumor antigen p53 (Homo sapiens) (UniProt P04637); assay: TOX21_p53_BLA_p2_ratio: Tox21 HCT-116 p53 Agonism Beta-lactamase Assay, Ratio, Phase 2 (AID 2283592; active means hit-call score of the fitted dose curve at least 0.9, where 1 is the maximum)
How it was run: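 Gain-of-signal p53 agonism was scored from the beta-lactamase FRET ratio (460/530 nm, 405 nm excitation) in HCT116 cells treated 16 h at 37C, 5% CO2, with DMSO serving as negative control and baseline.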

[17] = TOX21_p53_BLA_p2_viability: Viability Assessment in the Tox21 HCT-116 p53 Agonism Beta-lactamase Assay, Phase 2 (AID 2283591; active means hit-call score of the fitted dose curve at least 0.9, where 1 is the maximum;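 further: compound exposure lasted 16 h at 37 °C; actives lower the ATP signal meaning cytotoxicity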)
How it was run: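 Cytotoxicity readout: CellTiter-Glo ATP luminescence, 30 min at room temperature, after the beta-lactamase read. Cells were HCT116 exposed 16 h at 37C to compounds pin-transferred at 217-fold dilution from DMSO stocks.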

[18] = TOX21_p53_BLA_p3_viability: Viability Assessment in the Tox21 HCT-116 p53 Agonism Beta-lactamase Assay, Phase 3 (AID 2283593; active means hit-call score of the fitted dose curve at least 0.9, where 1 is the maximum;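 further: cells exposed to compound for 16 h before reading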)
How it was run: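 Cellular ATP was quantified by CellTiter-Glo luminescence, read after 30 min at room temperature. Beforehand, HCT116 cells (4000/well) received compound 5 h post-seeding, 217-fold diluted from DMSO, then incubated 16 h at 37C.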

[19] = ATG_XTT_Cytotoxicity: Cytotoxicity Assessment in the Attagene TRANS-FACTORIAL HepG2 Assay (AID 2283584; active means hit-call score of the fitted dose curve at least 0.9, where 1 is the maximum)
How it was run: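 Viability endpoint from XTT after 24 h chemical exposure of reporter-transfected human HepG2 liver cells; signal loss fitted relative to DMSO negative control.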

Measured: AC50

Signal transducer and activator of transcription 3 (Homo sapiens), sequence (P40763 whole entry, looked up): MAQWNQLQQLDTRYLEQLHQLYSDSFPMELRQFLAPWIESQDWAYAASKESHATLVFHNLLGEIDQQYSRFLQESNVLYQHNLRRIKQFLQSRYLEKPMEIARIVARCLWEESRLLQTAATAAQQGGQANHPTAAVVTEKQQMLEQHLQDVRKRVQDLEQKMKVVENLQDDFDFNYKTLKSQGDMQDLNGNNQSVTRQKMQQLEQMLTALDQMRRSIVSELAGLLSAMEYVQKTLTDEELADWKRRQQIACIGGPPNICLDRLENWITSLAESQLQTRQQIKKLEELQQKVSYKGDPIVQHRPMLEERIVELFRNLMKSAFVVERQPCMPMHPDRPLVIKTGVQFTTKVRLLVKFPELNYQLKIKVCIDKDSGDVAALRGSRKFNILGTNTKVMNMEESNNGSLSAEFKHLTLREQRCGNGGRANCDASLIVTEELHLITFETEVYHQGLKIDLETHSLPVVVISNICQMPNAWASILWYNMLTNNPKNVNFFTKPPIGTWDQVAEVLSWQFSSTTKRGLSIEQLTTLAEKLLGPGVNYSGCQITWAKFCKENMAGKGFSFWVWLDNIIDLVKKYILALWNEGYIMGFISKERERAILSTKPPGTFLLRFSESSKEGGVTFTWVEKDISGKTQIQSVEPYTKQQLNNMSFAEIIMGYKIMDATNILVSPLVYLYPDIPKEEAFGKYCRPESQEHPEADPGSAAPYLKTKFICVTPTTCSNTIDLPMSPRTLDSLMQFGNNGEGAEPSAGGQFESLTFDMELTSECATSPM
Cellular tumor antigen p53 (Homo sapiens), sequence (P04637 whole entry, looked up): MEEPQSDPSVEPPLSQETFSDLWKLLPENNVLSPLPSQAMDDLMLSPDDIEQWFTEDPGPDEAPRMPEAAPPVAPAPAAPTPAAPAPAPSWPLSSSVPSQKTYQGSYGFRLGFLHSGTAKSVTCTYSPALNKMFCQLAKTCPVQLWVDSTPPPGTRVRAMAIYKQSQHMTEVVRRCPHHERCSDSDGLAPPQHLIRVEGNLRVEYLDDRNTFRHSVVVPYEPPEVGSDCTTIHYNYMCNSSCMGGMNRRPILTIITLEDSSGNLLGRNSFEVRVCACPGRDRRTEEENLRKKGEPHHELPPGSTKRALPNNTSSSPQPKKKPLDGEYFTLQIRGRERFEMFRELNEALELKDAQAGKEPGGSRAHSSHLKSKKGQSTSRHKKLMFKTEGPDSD
Nuclear factor erythroid 2-related factor 2 (Homo sapiens), sequence (Q16236 whole entry, looked up): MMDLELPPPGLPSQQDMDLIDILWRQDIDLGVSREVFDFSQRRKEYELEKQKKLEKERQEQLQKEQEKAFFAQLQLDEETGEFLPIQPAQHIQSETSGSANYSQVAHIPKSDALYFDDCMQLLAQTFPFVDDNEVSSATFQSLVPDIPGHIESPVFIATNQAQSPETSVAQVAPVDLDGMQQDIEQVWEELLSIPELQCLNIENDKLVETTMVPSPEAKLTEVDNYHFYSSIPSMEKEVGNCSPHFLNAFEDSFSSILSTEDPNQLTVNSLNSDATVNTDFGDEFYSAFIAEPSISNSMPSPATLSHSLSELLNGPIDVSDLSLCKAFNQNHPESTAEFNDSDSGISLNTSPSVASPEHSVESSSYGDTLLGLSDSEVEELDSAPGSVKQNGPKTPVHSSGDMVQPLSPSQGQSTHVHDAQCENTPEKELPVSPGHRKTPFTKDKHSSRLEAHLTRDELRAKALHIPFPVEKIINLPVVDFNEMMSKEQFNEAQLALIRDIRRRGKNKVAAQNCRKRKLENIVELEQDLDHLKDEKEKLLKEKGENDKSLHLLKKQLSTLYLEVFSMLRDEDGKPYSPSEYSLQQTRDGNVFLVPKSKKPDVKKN

COC(=O)C=C(C)OP(=O)(OC)OC
not listed: [17] | [18] | [19]
inactive: all other assays above

CCc1nn(C)c(C(=O)NCc2ccc(C(C)(C)C)cc2)c1Cl
active: [1] 50 µM | [2] 10.6 µM | [5] 31.3 µM | [6] 26.8 µM | [7] 16.4 µM | [8] 50 µM | TIMP1, TIMP1 (gene 7076) 28 µM | [10] 1.06 µM | [11] 12.1 µM | [12] 27.8 µM | [13] 37.1 µM | [14] 13.6 µM | [15] 27.3 µM | [17] 46.1 µM | [16] 0.0232 µM
inactive: [3] | [4] | [18]

N#Cc1nn(-c2c(Cl)cc(C(F)(F)F)cc2Cl)c(N)c1S(=O)C(F)(F)F (stereo not drawn)
inactive: [3] | [4] | [8] | [19] | [17] | [16] | [18]
active: [1] 81.6 µM | [2] 83 µM | [5] 36.2 µM | [6] 50.2 µM | [7] 33.2 µM | TIMP1, TIMP1 (gene 7076) 66.7 µM | [10] 27.3 µM | [11] 32 µM | [13] 44.8 µM | [14] 68.6 µM | [15] 34.2 µM
